# Laboratory results from PubChem BioAssay.
# The source made the active and inactive calls.
# Tests used:
# [1] = compound effects on lung adenocarcinoma cell viability – A549, calcein-AM fluorescence, 48 h, basal, profiling panel (AID 1162); details: higher = more signal
# [2] = compound effects on differentiated 3T3-L1 adipocyte viability – cell-based, 3T3-L1 adipocytes, calcein-AM fluorescence, 48 h, basal, profiling panel (AID 1163); details: 3T3-L1 adipocytes viability, higher = more signal
# [3] = compound effects on hepatocellular carcinoma cell viability – HepG2, calcein-AM fluorescence, 48 h, basal, profiling panel (AID 1164); details: higher = more signal
# [4] = compound effects on multiple myeloma cell viability – MM1S, calcein-AM fluorescence, 48 h, basal, profiling panel (AID 1165); details: higher = more signal;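 note: viability of MM1S multiple myeloma cells under basal unstimulated conditions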
# [5] = calcein-AM signal in unstimulated myeloma cells – cell-based, calcein-AM fluorescence, 48 h, PK04 Diversity Set, profiling panel (AID 1166); details: RPMI8226 myeloma viability, higher = more signal;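 note: cells grown under basal conditions without added stimulus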
# [6] = JC-1 mitochondrial signal, unstimulated HepG2 cells – cell-based, JC-1 fluorescence, 24 h, 100 nL compound, profiling panel (AID 1167); details: HepG2 mitochondrial potential, higher = more signal
# [7] = JC-1 mitochondrial signal, unstimulated adipocytes – cell-based, JC-1 fluorescence, 3T3-L1 adipocytes, 24 h, 100 nL compound, profiling panel (AID 1168); details: JC-1 mitochondrial fluorescence, higher = more signal, called active from +8 up or from −8 down
# [8] = JC-1 mitochondrial signal, unstimulated myeloma cells – cell-based, JC-1 fluorescence, RPMI8226, 24 h, 100 nL compound, profiling panel (AID 1169); details: JC-1 mitochondrial potential fluorescence, higher = more signal
# [9] = JC-1 mitochondrial signal, unstimulated MM1S myeloma – cell-based, JC-1 fluorescence, 24 h, 100 nL compound, profiling panel (AID 1170); details: MM1S mitochondrial potential, higher = more signal
# [10] = resazurin metabolic signal in A549 cells – cell-based, resazurin fluorescence, 24 h, PK04 Diversity Set, profiling panel (AID 1171); details: A549 viability, higher = more signal, called active from +8 up or from −8 down
# Note: test concentration not given here.
Structure (SMILES),z-score [1],z-score [2],z-score [3],z-score [4],z-score [5],z-score [6],z-score [7],z-score [8],z-score [9],z-score [10]
C=C(C)[C@@H]1CC=C(C(O)C2C=CC3C(=O)N(C)C(=O)C3N2Nc2ccc([N+](=O)[O-])cc2[N+](=O)[O-])CC1 (stereo not given in full),-0.34,-0.924,-0.303,-0.731,-2.48,-0.286,-1.71 (inactive),0.553,-0.755,-0.375 (inactive)
COC(=O)[C@H](Cc1ccccc1)N1CC2=CCCC=C[C@@H]2[C@H]1[C@H](O)Cc1ccccc1,-0.183,-0.635,0.244,-3.12,-1.41,-0.866,-0.116 (inactive),-1.16,-0.746,0.705 (inactive)
CC(C)(C)OC(=O)CC[C@@]1(C(=O)NCCN2CCOCC2)N=C(c2ccc(OCCCO)cc2)O[C@@H]1c1ccccc1CN=[N+]=[N-],-0.34,-0.502,0.463,-0.0725,-0.749,0.777,-0.916 (inactive),-0.29,-0.586,0.973 (inactive)
C=CCNC(=O)[C@H]1[C@@H]2C(=O)O[C@@H](c3ccccc3)[C@@H](c3ccccc3)N2[C@@H](c2ccccc2OCCO)[C@]12C(=O)N(C(=O)OCCOC)c1ccc(C#Cc3ccc(OC)cc3)cc12,0.005,-0.182,0.0823,-1.05,-1.15,0.421,3.69 (inactive),-0.981,-1.13,-0.958 (inactive)
Cc1ccc(S[C@]2(C(=O)NCCCN(C)C)CC(=O)N(C3Cc4ccccc4C3)[C@@H]2c2ccc(CO)cc2I)cc1,0.691,-0.749,-0.563,-2.64,-2.5,-0.188,-1.28 (inactive),-0.201,-1.09,0.471 (inactive)
CC1CC/C=C\[C@H]2OC34C=CCN(Cn5nnc6ccccc65)C(=O)[C@H]3N(CCCCCCO)C(=O)[C@@H]4C2C(=O)O1 (stereo not given in full),0.264,-0.0662,0.91,1.95,0.456,1.63,0.53 (inactive),0.8,-0.657,0.0188 (inactive)
CC(C)C(=C=CC[C@H](O)c1ccccc1OCCO)C[C@H](O)COCc1ccccc1,0.827,-0.0066,0.245,-2.9,-1.15,-0.0954,-0.307 (inactive),-0.823,-0.662,-0.0334 (inactive)
[N-]=[N+]=NCc1ccccc1[C@@H]1OC(c2ccc(OCCCO)cc2)=N[C@]1(Cc1ccccc1N=[N+]=[N-])C(=O)O,0.143,1.47,-0.567,-1.82,-3.36,-1.44,-1.48 (inactive),-1.11,1.44,0.54 (inactive)
CCOC(=O)C[C@H]1[C@H](OC(=O)c2cc3ccccc3oc2=O)[C@@H](NC(=O)CC(C)C)c2cc(OCCCO)ccc2N1C(=O)Cc1ccc(OC)cc1,0.746,0.967,0.535,0.12,0.28,0.433,-0.119 (inactive),0.421,0.328,-0.546 (inactive)
COC(=O)[C@@]1(Cc2ccc(F)cc2)[C@H]2c3cc(C(=O)N4CCCC4)n(Cc4ccccn4)c3C[C@H]2CN1C(=O)c1ccccc1,-0.94,-0.0559,-0.347,-0.333,-2,1.51,-0.474 (inactive),-0.116,-1.65,-1.75 (inactive)
CC(=O)NCCCC[C@@H]1NC(=O)[C@H]2C[C@@H](C(=O)NCCCCCCNC(=O)CS)[C@@H](c3cccc(OCCO)c3)N2C1=O,-0.769,0.251,-0.644,-0.504,0.236,-1.4,-0.306 (inactive),0.186,-0.0983,-0.131 (inactive)
COc1ccc(C(=O)Nc2ccc3c(c2)[C@@]2(O[C@H](CCO)[C@@H]([Si](C)(C)c4ccc(OC)cc4)[C@@H]2C)C(=O)N3Cc2ccccc2)cc1,-1.68,1.38,-3.6,-2.72,-4.3,-1.9,1.59 (inactive),-1.04,-2.2,-2.72 (inactive)
O=C(NCCN1CCOCC1)[C@@H]1c2ccccc2C(=O)N(Cc2ccc(OC(F)(F)F)cc2)[C@H]1c1ccc(CO)cc1,3.01,1.04,0.113,0.0559,-0.231,2.31,0.229 (inactive),1.04,0.745,0.614 (inactive)
O=C1C[C@]2(c3ccc([N+](=O)[O-])cc3)C(=O)N(C3CC3)c3cc(CO)ccc3[C@H]2N1C1CCCCC1,-0.164,-0.898,0.214,-0.464,0.474,-1.07,-0.185 (inactive),-0.691,-0.993,-0.332 (inactive)
C=C(/C(=C/C[C@@H](OC(C)=O)c1cccc(OCCO)c1)c1cnc2ccccc2c1)C(C)C,0.295,1.53,0.224,-1.07,-1.97,-1.63,-0.436 (inactive),-0.533,0.581,-0.322 (inactive)
CC(C)C(O)C1C=CC2C(=O)NC(=O)C2N1Nc1ccccn1 (stereo not given),-0.188,0.258,0.0775,0.253,0.11,0.119,-1.28 (inactive),0.231,-0.0451,-1.05 (inactive)

Structure (SMILES),z-score [1],z-score [2],z-score [3],z-score [4],z-score [5],z-score [6],z-score [7],z-score [8],z-score [9],z-score [10]
COC(=O)[C@@]1(Cc2ccc(OC)cc2)[C@H]2c3cc(C(=O)N(C)C)[nH]c3C[C@H]2CN1C(=O)c1ccccc1,-0.974,-0.539,0.683,0.945,0.184,1.46,-0.372 (inactive),-0.582,-0.488,0.145 (inactive)
COCCCNC(=O)[C@@]1(CCS(=O)(=O)c2ccccc2)COC(c2ccc(OCCCO)cc2)=N1,-0.222,1.11,-0.771,-0.181,-0.49,-0.903,-0.736 (inactive),-0.249,-0.0725,-0.468 (inactive)
NC(=O)NCC#Cc1ccc2c(c1)[C@]1(C(=O)N2)[C@H](c2ccc(OCCO)cc2)N2[C@H](c3ccccc3)[C@H](c3ccccc3)OC(=O)[C@H]2[C@@H]1C(=O)NC[C@H](O)c1ccccc1,0.192,0.326,0.013,0.405,0.847,-1.4,-0.0754 (inactive),-0.538,0.207,0.401 (inactive)
COc1ccc(C(=O)Nc2cccc(CN3C(=O)[C@@]4(O[C@@H](CC(=O)N5CCC[C@H]5CO)[C@H]([Si](C)(C)c5ccc(OC)cc5)[C@H]4C)c4ccccc43)c2)cc1,-0.273,0.695,-0.765,-2.74,-4.26,1.98,0.487 (inactive),-1.13,-1.06,-0.35 (inactive)
COC(=O)[C@H](Cc1ccc(O)cc1)N[C@@H](/C=C/C1CC1)[C@H](O)Cc1ccccc1,-0.0547,-1.21,0.192,-1.69,-0.192,-1.82,-0.177 (inactive),-0.512,-1.01,0.0243 (inactive)
COCCCN1C(=O)[C@@]2(c3ccc([N+](=O)[O-])cc3)CC(=O)N(CC34CC5CC(CC(C5)C3)C4)[C@@H]2c2ccc(CO)cc21,0.555,-0.731,1.07,0.657,1.12,0.722,0.0634 (inactive),0.25,-1.87,-1.25 (inactive)
CC1CC/C=C\[C@H]2OC34C=CCN(CCN5CCOCC5)C(=O)[C@H]3N(CCCO)C(=O)[C@@H]4C2C(=O)O1 (stereo not given in full),-0.451,0.483,-0.723,1.22,0.42,-0.734,-0.711 (inactive),0.741,0.649,-0.467 (inactive)
COC(=O)[C@@]1(Cc2ccc(OC)cc2)[C@H]2c3cc(C(=O)N4CCCC4)n(CCn4cc([N+](=O)[O-])nc4C)c3C[C@H]2CN1C(=O)c1ccccc1,-1.13,0.936,0.0032,-0.0622,-2.16,2.13,-1.03 (inactive),0.564,-0.693,-0.612 (inactive)
O=C1NC(=O)C2C1C=CC(C(O)c1ccc([N+](=O)[O-])cc1)N2Nc1ccccn1 (stereo not given),0.0411,-0.379,-0.357,-0.492,-1.07,-0.969,-0.713 (inactive),-0.284,0.339,-0.0648 (inactive)
O=C1C2C=CC(C(O)c3c(F)cccc3Cl)N(Nc3ccc([N+](=O)[O-])cc3)C2C(=O)N1c1ccccc1 (stereo not given),-1,-0.0012,-0.645,0.19,-1.09,-1.14,-1.26 (inactive),-0.209,-0.542,0.372 (inactive)
CC(=O)OCC1C2CC[C@H]3C(OCc4ccc(F)cc4C(F)(F)F)OC[C@]4(C)[C@H]3C2=C(CN4C(=O)OC(C)(C)C)[C@H](C)C1COC(C)=O (stereo not given in full),-0.647,-0.0623,-0.174,-2.29,-1.93,2.61,-0.984 (inactive),-0.606,-1.3,0.892 (inactive)
CC(C)C(=C=CC[C@H](O)c1ccccc1OCCO)C[C@H](O)c1cc(Cl)cc(Cl)c1O,0.884,0.271,0.601,-3.42,-3.2,-1.1,0.427 (inactive),-0.788,-1.07,-0.0216 (inactive)
COC(=O)[C@@]1(Cc2ccc(OC)cc2)[C@H]2c3cc(C(=O)N4CCCC4)n(Cc4ccc(C(F)(F)F)nc4)c3C[C@H]2CN1C(=O)c1ccccc1,-1.3,0.202,0.0749,-1.03,-1.33,0.952,-1.59 (inactive),-0.779,-1.69,-0.266 (inactive)
CC(=O)c1ccc(C(O)C2C=CC3C(=O)N(c4ccccc4)C(=O)C3N2Nc2ccc(C(C)C)cc2)cc1 (stereo not given),-0.301,-1.69,0.123,-1.1,-0.994,-2.03,-1.56 (inactive),-0.293,-1.29,-0.532 (inactive)
O=C1O[C@H](c2ccccc2)[C@H](c2ccccc2)N2[C@H]1[C@@H](C(=O)O)[C@]1(C(=O)Nc3ccc(C#CCCO)cc31)[C@H]2c1ccc(OCCO)cc1,0.616,1,0.461,-0.963,0.926,-0.76,-0.138 (inactive),0.489,0.492,0.367 (inactive)
